INS-1E GSIS act: primary screen for activators of insulin secretion dependent on glucose, INS-1E cells, GLuc reporter luminescence. 370,000 tested, 0.61% active. activation, % at 16.6 µM. INS-1E GLuc reporter insulin secretion, 2-3 h;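 active = lowest replicate activation of at least 40%, so every replicate reaches that level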;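 also: 0% = median of neutral control wells and 100% = median of IBMX positive control wells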
RAD54 inh: RAD54 (human) branch migration inhibition | Q92698 | RAD54 Holliday junction branch migration, FAM/BHQ fluorescence | inhibition, % at 10.4 µM | 360,000 tested, 0.14% active | AID 602329;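 active = mean normalized replicate activity at least 40 and at least half of replicates scoring 40 or more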;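 also: 0% = median of neutral control wells and 100% = median of positive control wells; inhibitors cause a drop in the FAM fluorescence signal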
DENV2 CPE rescue: inhibitors of DENV2 cytopathic effect | DENV2-infected cells, cytopathic effect rescue, plate reader | CPE inhibition, % at 9.99 µM | 350,000 tested, 1.7% active; in the data active = CPE inhibition above about 20%, passing the limit was not always enough; tested in BHK-21 cells;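 also: 0% = median of neutral control wells and 100% = median of positive control wells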
MLL AF4-AF9 inh: blocks AF4 peptide binding to human AF9. inhibition, % at 10 µM. AlphaScreen, biotin-AF4 peptide binding to FLAG-AF9. 350,000 tested, 0.47% active. P42568;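 active = every replicate reaching a set inhibition limit, whatever the replicate mean, cut at about 25% in these data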;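 also: 0% = plate neutral control median and 100% = total signal loss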
RAD52 inh: blocks human RAD52 DNA annealing | recombinant RAD52 DNA annealing, FRET fluorescence | inhibition, % at 18.7 µM | 360,000 tested, 0.46% active | AID 651710;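 active = every replicate showing at least 50% inhibition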
dFosB act: enhances mouse delta FosB homodimer DNA binding | purified delta FosB, TAMRA-CDK5 oligo fluorescence polarization; percent of positive-control signal above neutral wells | activation, % at 25 µM | 340,000 tested, 0.99% active;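 active = mean activation above about 17%, with every replicate also reaching it, limit read from the data, passing the limit was not always enough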
Target sequence (P13346 whole entry, looked up): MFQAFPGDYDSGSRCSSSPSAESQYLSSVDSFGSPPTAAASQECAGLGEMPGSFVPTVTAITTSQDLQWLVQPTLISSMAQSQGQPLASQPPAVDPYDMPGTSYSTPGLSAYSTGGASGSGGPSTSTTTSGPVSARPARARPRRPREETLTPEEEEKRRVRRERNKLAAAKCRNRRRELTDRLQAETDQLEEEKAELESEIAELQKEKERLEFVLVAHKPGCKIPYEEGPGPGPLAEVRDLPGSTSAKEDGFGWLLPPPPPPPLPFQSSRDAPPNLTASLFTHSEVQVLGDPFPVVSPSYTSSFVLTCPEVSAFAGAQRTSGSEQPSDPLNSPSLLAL
Numbers without * were called inactive; x = no result shown. This is a sample that favours compounds with a hit; in the whole collection about 3.1% have one here.

SMILES | INS-1E GSIS act | RAD54 inh | DENV2 CPE rescue | MLL AF4-AF9 inh | RAD52 inh | dFosB act
CCOCCCn1c(SCC(=O)NC2CCCCC2)nc2ccccc2c1=O | 43.0* | -12.7 | -2.1 | 2.1 | -3.8 | x
O=C([C@H]1[C@H](CO)[C@H]2Cn3c(ccc(C4=CCCCC4)c3=O)[C@H]2N1Cc1nccs1)N1CCOCC1 | 3.5 | -6.5 | 1.0 | -2.1 | -36.7 | x
Cc1ccc(S(=O)(=O)N(C)C[C@H]2Oc3ccc(NS(=O)(=O)c4c(C)noc4C)cc3C(=O)N([C@@H](C)CO)C[C@H]2C)cc1 | -8.4 | -0.2 | 3.5 | -1.6 | 4.2 | x
Cc1ccc(OCc2nc(-c3ccc(-n4cccc4)cc3)no2)cc1C | 5.4 | -2.3 | -14.2 | 37.5* | -10.2 | 3.1
N#Cc1c(N)[nH]c(C(=O)c2ccccc2)c1-c1ccc(Br)cc1 | -27.0 | x | 57.1* | x | 0.6 | x
O=C(N[C@@H]1CC[C@@H](CCn2cc(C3CCCC3)nn2)O[C@H]1CO)c1cccnc1 | 0.5 | x | 29.3* | -0.3 | -8.8 | x
C[C@H]1CN([C@@H](C)CO)S(=O)(=O)c2ccc(-c3ccccc3)cc2O[C@@H]1CN(C)C(=O)Cc1ccccc1 | -23.9 | -3.1 | -1.3 | 2.2 | 15.8 | x
N=c1c(C(=O)NCCN2CCOCC2)cc2c(=O)n3ccccc3nc2n1Cc1ccc(F)cc1 | 6.9 | 9.3 | 6.7 | 1.1 | 36.9 | -2.3
COc1ccc(CCNC2CC(=O)N(N(C)C)C2=O)cc1OC (stereo not drawn) | 5.5 | 6.6 | -5.3 | -1.7 | -13.1 | -3.5
C[C@@H]1CCCCO[C@H](CN(C)Cc2ccc(C(F)(F)F)cc2)[C@@H](C)CN([C@@H](C)CO)C(=O)c2cc(NC(=O)CCCN(C)C)ccc2O1 | 5.4 | -4.6 | -4.1 | 7.5 | 32.6 | x
CC(C)OC(=O)c1nn2c(C(F)(F)F)cc(-c3ccc(Br)o3)nc2c1Br | 157.2* | x | x | x | x | -6.8
C[C@@H]1CN([C@@H](C)CO)C(=O)Cc2cc(NC(=O)Nc3cccc4ccccc34)ccc2O[C@H]1CN(C)C(=O)Nc1cccc2ccccc12 | 12.8 | x | 44.6* | -1.7 | 6.1 | x
Cc1noc(C)c1NC(=O)N(C)C[C@H]1Oc2ccc(NC(=O)Cn3cnnn3)cc2C(=O)N([C@@H](C)CO)C[C@@H]1C | 2.6 | 6.2 | -0.7 | -2.8 | -35.1 | x
CC(C)(C)OC(=O)N1CCC[C@@H]1C(=O)N1CCC[C@@H]1C(=O)NCc1ccccc1Cl | -8.3 | x | 33.5* | -3.8 | -13.2 | x
CN1CCCCN2[C@H](CO)[C@@H](c3ccc(C#Cc4ccccc4F)cc3)[C@@H]2C1 | 0.9 | 9.2 | -25.0 | 17.8 | 68.8* | x
O=C(C1CCCC1)N1CC2(C1)[C@H](c1ccccc1)[C@@H](CO)N2CC1CCCC1 | 3.1 | x | 9.4 | -2.2 | -6.3 | x
CC(C)NC(=O)Nc1ccc2c(c1)C(=O)N([C@@H](C)CO)C[C@@H](C)[C@H](CN(C)C(=O)Nc1ccc3c(c1)OCO3)O2 | 5.5 | 0.5 | 28.2* | -2.8 | 5.3 | x
Cc1nc(C(=O)NC2CCOCC2)sc1C1(C)CC(c2cccc([N+](=O)[O-])c2)=NO1 (stereo not drawn) | 0.1 | 6.3 | 43.8* | 3.9 | -11.0 | 1.0
CCOc1ccc(C(=O)NCC(=O)OCCCC(=O)c2ccc(F)cc2)cc1OCC | 44.8* | -2.3 | 2.1 | 0.3 | -7.4 | -8.0
Cc1cc(NC(=O)CSc2nc3sc4c(c3c(=O)n2C)CCCC4)no1 | 152.3* | -5.6 | x | x | x | 3.6
CCCCCCCCOC(=O)c1c(CSC(=N)N)n(C)c2cc(Br)c(OC(C)=O)cc12 | 269.1* | -1.1 | -4.4 | 5.7 | 82.6* | x
C[C@H]1CN([C@@H](C)CO)C(=O)Cc2cc(NC(=O)c3ccncc3)ccc2O[C@@H]1CN(C)Cc1ccc(Cl)c(Cl)c1 | -6.6 | -2.1 | 0.3 | 0.9 | 12.5 | x
CNC[C@H]1Oc2c(NS(=O)(=O)c3cccs3)cccc2C(=O)N([C@@H](C)CO)C[C@H]1C | 1.2 | -14.4 | 26.5* | -2.7 | -7.0 | x
COc1ccccc1NC(=O)N[C@@H]1C=C[C@H](CC(=O)N[C@@H](C)c2ccccc2)O[C@H]1CO | -2.8 | -8.2 | 66.0* | 0.1 | -2.3 | x
CC(C)CC#Cc1ccc([C@@H]2[C@@H](CO)N3C(=O)CN(C(=O)NC4CCCC4)C[C@H]23)cc1 | -1.4 | x | -5.1 | 2.2 | -8.4 | x
SMILES | INS-1E GSIS act | RAD54 inh | DENV2 CPE rescue | MLL AF4-AF9 inh | RAD52 inh | dFosB act
COc1ccc(CN(C)C[C@H]2Oc3ccc(NC(=O)C4CC4)cc3CC(=O)N([C@H](C)CO)C[C@@H]2C)cc1 | 32.3 | x | 79.2* | -11.1 | -0.3 | x
Cc1noc(C)c1NC(=O)N[C@H]1CC[C@H](CCNC(=O)C2CCCCC2)O[C@@H]1CO | -4.5 | 1.8 | 5.7 | -1.7 | 17.3 | x
C[C@@H]1CN([C@@H](C)CO)C(=O)c2cccc(NS(=O)(=O)c3ccccc3)c2O[C@H]1CN(C)C(=O)Nc1ccccc1 | 13.5 | 4.4 | 13.3 | -11.3 | 18.5 | x
CCOc1ccc(/C=C2\SC(=S)N(CC(=O)Nc3ccccn3)C2=O)cc1 | 3.0 | 3.2 | -6.2 | -3.7 | -8.3 | 21.8*
C[C@H]1CN([C@@H](C)CO)C(=O)Cc2cc(NC(=O)Cc3ccccc3)ccc2O[C@@H]1CN(C)CC1CCCCC1 | -5.2 | -2.1 | -9.1 | -0.8 | 6.8 | x
O=C(C1CCCCC1)N1CC2(C1)[C@@H](c1ccccc1)[C@@H](CO)N2Cc1ccccc1F | -26.3 | x | 32.0* | -14.2 | -24.0 | x
C[C@H]1CN([C@@H](C)CO)C(=O)c2cc(NC(=O)CCC(F)(F)F)ccc2O[C@H]1CN(C)C(=O)Nc1ccc2c(c1)OCO2 | -7.0 | 5.2 | 6.6 | -2.4 | -4.5 | x
O=C(c1ccco1)N1N=C(c2cccs2)CC1c1ccccc1O (stereo not drawn) | 9.4 | -3.3 | 1.0 | -3.9 | -28.0 | 26.7*
O=C(C[C@H]1CC[C@H](NC(=O)CN2CCOCC2)[C@@H](CO)O1)NCCc1ccncc1 | 10.9 | -11.3 | 3.0 | 0.1 | 12.3 | x
C/C(=N\Nc1ccc([N+](=O)[O-])cc1[N+](=O)[O-])C(C)C(C)C (stereo not drawn) | -32.7 | x | 0.2 | 26.0* | -15.6 | 3.1
COc1ccc(Cl)cc1NC(=O)CN(C)C(=O)C1COc2ccccc2O1 (stereo not drawn) | -27.3 | -4.4 | 73.5* | -4.5 | -5.3 | -6.1
